# Experimental data taken from PubChem BioAssay AID1159580 (chemical genetic matrix, 2015).
# The whole screen tested about 5,500 compounds, of which about 2,000 (36%) were called active. Another 18% or so got no clear call; they are omitted. Some of the results follow. A number with no mark means an inactive call. Rule as the data show it: active = normalized growth mostly below about 0.91 (no sharp cut-off); inconclusive = no clear call, values can overlap the other calls; inactive = mostly above about 0.92.
# Test: chemical genetic growth profiling, strain panel (AID 1159580);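 also: tested at 20 µM; growth read once vehicle control cultures reached saturation at 30 °C; 1 = growth at the plate median or of vehicle wells; lower values mean less growth of the strain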
# Settings: growth OD
# [1] = S. cerevisiae deletion strains, locus YBR021W, strain FUR4, active compounds read low
# [2] = S. cerevisiae deletion strains, locus YBR229C, strain ROT2, active compounds read low
# [3] = S. cerevisiae deletion strains, locus YCL029C, strain bik1, active compounds read low
# [4] = S. cerevisiae deletion strains, locus YDL035C, strain GPR1, active compounds read low
# [5] = S. cerevisiae deletion strains, locus YDL074C, strain BRE1, active compounds read low
# [6] = S. cerevisiae deletion strains, locus YDL101C, strain DUN1, active compounds read low
# [7] = S. cerevisiae deletion strains, locus YDL185W, strain tfp1, active compounds read low
# [8] = S. cerevisiae deletion strains, locus YDL192W, strain arf1, active compounds read low
# [9] = S. cerevisiae deletion strains, locus YDR101C, strain arx1, active compounds read low
# [10] = S. cerevisiae deletion strains, locus YDR162C, strain NBP2, active compounds read low
# [11] = S. cerevisiae deletion strains, locus YDR318W, strain mcm21, active compounds read low
# [12] = S. cerevisiae deletion strains, locus YDR388W, active compounds read low
# [13] = S. cerevisiae deletion strains, locus YDR502C, strain sam2, active compounds read low
# [14] = S. cerevisiae deletion strains, locus YER110C, active compounds read low
# [15] = S. cerevisiae deletion strains, locus YER155C, strain BEM2, active compounds read low
# [16] = S. cerevisiae deletion strains, locus YER167W, strain BCK2, active compounds read low
# [17] = S. cerevisiae deletion strains, locus YGL078C, strain dbp3, active compounds read low
# [18] = S. cerevisiae deletion strains, locus YGL086W, strain mad1, active compounds read low
# [19] = S. cerevisiae deletion strains, locus YGL248W, strain PDE1, active compounds read low
# [20] = S. cerevisiae deletion strains, locus YGR135W, strain pre9, active compounds read low
# [21] = S. cerevisiae deletion strains, locus YGR252W, strain gcn5, active compounds read low
# [22] = S. cerevisiae deletion strains, locus YHR030C, strain SLT2, active compounds read low
# [23] = S. cerevisiae deletion strains, locus YHR079C, strain IRE1 (second series), active compounds read low
# [24] = S. cerevisiae deletion strains, locus YHR094C, strain hxt1, active compounds read low
# [25] = S. cerevisiae deletion strains, locus YHR129C, strain ARP1, active compounds read low
# [26] = S. cerevisiae deletion strains, locus YHR200W, strain rpn10, active compounds read low
# [27] = S. cerevisiae deletion strains, locus YIL066C, strain RNR3, active compounds read low
# [28] = S. cerevisiae deletion strains, locus YIL073C, strain SPO22, active compounds read low
# [29] = S. cerevisiae deletion strains, locus YIL125W, strain kgd1, active compounds read low
# [30] = S. cerevisiae deletion strains, locus YIR030C, strain dcg1, active compounds read low
# [31] = S. cerevisiae deletion strains, locus YJL095W, strain BCK1, active compounds read low
# [32] = S. cerevisiae deletion strains, locus YJL134W, strain LCB3, active compounds read low
# [33] = S. cerevisiae deletion strains, locus YJL168C, strain set2, active compounds read low
# [34] = S. cerevisiae deletion strains, locus YJL187C, strain SWE1 (second series), active compounds read low
# [35] = S. cerevisiae deletion strains, locus YKL009W, strain mrt4, active compounds read low
# [36] = S. cerevisiae deletion strains, locus YKL068W, active compounds read low
# [37] = S. cerevisiae deletion strains, locus YKL085W, strain MDH1 (second series), active compounds read low
# [38] = S. cerevisiae deletion strains, locus YKL085W, strain MDH1, active compounds read low
# [39] = S. cerevisiae deletion strains, locus YKR001C, strain vps1, active compounds read low
# [40] = S. cerevisiae deletion strains, locus YLR039C, strain RIC1, active compounds read low
# [41] = S. cerevisiae deletion strains, locus YLR058C, strain SHM2, active compounds read low
# [42] = S. cerevisiae deletion strains, locus YLR102C, strain apc9, active compounds read low
# [43] = S. cerevisiae deletion strains, locus YLR268W, strain sec22, active compounds read low
# [44] = S. cerevisiae deletion strains, locus YLR330W, strain CHS5, active compounds read low
# [45] = S. cerevisiae deletion strains, locus YLR371W, strain rom2, active compounds read low
# [46] = S. cerevisiae deletion strains, locus YLR418C, strain cdc73, active compounds read low
# [47] = S. cerevisiae deletion strains, locus YML016C, strain PPZ1, active compounds read low
# [48] = S. cerevisiae deletion strains, locus YML032C, strain rad52, active compounds read low
# [49] = S. cerevisiae deletion strains, locus YML124C, strain tub3, active compounds read low
# [50] = S. cerevisiae deletion strains, locus YMR078C, strain ctf18, active compounds read low
# [51] = S. cerevisiae deletion strains, locus YMR223W, strain ubp8, active compounds read low
# [52] = S. cerevisiae deletion strains, locus YMR307W, strain GAS1, active compounds read low
# [53] = S. cerevisiae deletion strains, locus YNL067W, strain RPL9B, active compounds read low
# [54] = S. cerevisiae deletion strains, locus YNL153C, strain GIM3, active compounds read low
# [55] = S. cerevisiae deletion strains, locus YNL233W, strain BNI4, active compounds read low
# [56] = S. cerevisiae deletion strains, locus YNL250W, strain rad50, active compounds read low
# [57] = S. cerevisiae deletion strains, locus YNL271C, strain bni1, active compounds read low
# [58] = S. cerevisiae deletion strains, locus YNL298W, strain CLA4, active compounds read low
# [59] = S. cerevisiae deletion strains, locus YNL307C, strain MCK1, active compounds read low
# [60] = S. cerevisiae deletion strains, locus YNR052C, strain pop2, active compounds read low
# [61] = S. cerevisiae deletion strains, locus YOL012C, strain htz1
# [62] = S. cerevisiae deletion strains, locus YOL147C, strain pex11, active compounds read low
# [63] = S. cerevisiae deletion strains, locus YOR061W, strain CKA2, active compounds read low
# [64] = S. cerevisiae deletion strains, locus YOR069W, strain VPS5, active compounds read low
# [65] = S. cerevisiae deletion strains, locus YOR136W, strain idh2, active compounds read low
# [66] = S. cerevisiae deletion strains, locus YOR144C, strain elg1, active compounds read low
# [67] = S. cerevisiae deletion strains, locus YOR184W, strain ser1, active compounds read low
# [68] = S. cerevisiae deletion strains, locus YOR316C, strain cot1, active compounds read low
# [69] = S. cerevisiae deletion strains, locus YPL241C, strain CIN2, active compounds read low
# [70] = S. cerevisiae deletion strains, locus YPR119W, strain clb2, active compounds read low
# [71] = S. cerevisiae deletion strains, locus YPR141C, strain kar3, active compounds read low
# [72] = S. cerevisiae deletion strains, locus YPR163C, strain tif3, active compounds read low
# [73] = S. cerevisiae deletion strains, locus YPR167C, strain met16, active compounds read low
# [74] = S. cerevisiae deletion strains, strain wtn01, active compounds read low
smiles,measurement,setting,value
CC(=O)O[C@H]1CC[C@]2(C)C3C(=O)[C@@H](OC(C)=O)[C@@]4(C)C(C[C@@H]5O[C@]6(CCC(C)CO6)[C@@H](C)[C@@H]54)C3CC[C@H]2C1 (some centres undefined),normalized growth,[1],1.01
same,normalized growth,[2],0.997
same,normalized growth,[3],0.996
same,normalized growth,[4],1.03
same,normalized growth,[5],1.06
same,normalized growth,[6],0.986
same,normalized growth,"S. cerevisiae deletion strains, locus YDL134C, strain PPH21, active compounds read low",0.998
same,normalized growth,[7],0.986
same,normalized growth,[8],1
same,normalized growth,[9],1.01
same,normalized growth,[10],1.02
same,normalized growth,[11],0.991
same,normalized growth,[12],0.99
same,normalized growth,[13],0.984
same,normalized growth,"S. cerevisiae deletion strains, locus YEL061C, strain CIN8, active compounds read low",0.999
same,normalized growth,[14],0.983
same,normalized growth,[15],0.984
same,normalized growth,[16],0.993
same,normalized growth,[17],0.963
same,normalized growth,[18],0.986
same,normalized growth,[19],0.985
same,normalized growth,[20],0.978
same,normalized growth,[21],1.04
same,normalized growth,[22],0.992
same,normalized growth,[23],0.99
same,normalized growth,[24],0.987
same,normalized growth,[25],0.991
same,normalized growth,[26],0.982
same,normalized growth,[27],1.01
same,normalized growth,[28],1.01
same,normalized growth,[29],0.987
same,normalized growth,[30],0.988
same,normalized growth,[31],0.996
same,normalized growth,[32],0.993
same,normalized growth,[33],0.994
same,normalized growth,[34],0.988
same,normalized growth,[35],0.994
same,normalized growth,[36],0.997
same,normalized growth,[37],0.987
same,normalized growth,[38],0.987
same,normalized growth,"S. cerevisiae deletion strains, locus YKL190W, strain CNB1, active compounds read low",0.998
same,normalized growth,[39],0.982
same,normalized growth,[40],1.05
same,normalized growth,[41],1
same,normalized growth,[42],0.985
same,normalized growth,[43],1.01
same,normalized growth,[44],0.996
same,normalized growth,[45],0.99
same,normalized growth,[46],0.977
same,normalized growth,[47],0.981
same,normalized growth,[48],1.01
same,normalized growth,[49],0.991
same,normalized growth,[50],0.992
same,normalized growth,[51],0.994
same,normalized growth,[52],1
same,normalized growth,[53],0.981
same,normalized growth,[54],0.988
same,normalized growth,[55],0.988
same,normalized growth,[56],0.968
same,normalized growth,[57],0.976
same,normalized growth,[58],0.991
same,normalized growth,[59],0.986
same,normalized growth,"S. cerevisiae deletion strains, locus YNL322C, strain KRE1, active compounds read low",0.997
same,normalized growth,[60],0.974
same,normalized growth,[61],0.895
same,normalized growth,[62],0.986
same,normalized growth,[63],1
same,normalized growth,[64],0.996
same,normalized growth,[65],0.988
same,normalized growth,[66],0.992
same,normalized growth,[67],1.01
same,normalized growth,[68],0.987
same,normalized growth,"S. cerevisiae deletion strains, locus YPL055C, strain LGE1, active compounds read low",1.02
same,normalized growth,[69],0.996
same,normalized growth,[70],0.98
same,normalized growth,[71],0.983
same,normalized growth,[72],0.991
same,normalized growth,[73],0.976
same,normalized growth,[74],1.01
same,normalized growth,"S. cerevisiae strains, strain wild type, active compounds read low",1.01
CC(=O)O[C@H]1CC[C@]2(C)C3=CC(=O)[C@@]4(C)C(C[C@@H]5OC6(OCC(C)CC6Br)[C@@H](C)[C@@H]54)C3CC[C@H]2C1 (some centres undefined),normalized growth,"S. cerevisiae deletion strains, locus YAL013W, strain DEP1, active compounds read low",1.01
same,normalized growth,[1],0.964
same,normalized growth,[2],0.99
same,normalized growth,[3],0.994
same,normalized growth,[4],1.01
same,normalized growth,[5],1.01
same,normalized growth,[6],0.989
same,normalized growth,[7],0.988
same,normalized growth,[8],0.995
same,normalized growth,[9],1.02
same,normalized growth,[10],1.01
same,normalized growth,[11],0.997
same,normalized growth,[12],0.994
same,normalized growth,[13],0.995
same,normalized growth,[14],0.986
same,normalized growth,[15],0.987
same,normalized growth,[16],0.996
same,normalized growth,[17],0.982
same,normalized growth,[18],1.01
same,normalized growth,[19],0.995
same,normalized growth,[20],0.973
same,normalized growth,"S. cerevisiae deletion strains, locus YGR229C, strain SMI1, active compounds read low",1.03
same,normalized growth,[21],0.986
same,normalized growth,[22],0.992
same,normalized growth,[23],0.984
same,normalized growth,[24],0.973
same,normalized growth,[25],0.995
same,normalized growth,[26],0.984
same,normalized growth,[27],1
same,normalized growth,[28],1.01
same,normalized growth,[29],0.994
same,normalized growth,[30],0.996
same,normalized growth,[31],0.994
same,normalized growth,[32],0.993
same,normalized growth,[33],0.994
same,normalized growth,[34],0.981
same,normalized growth,"S. cerevisiae deletion strains, locus YJR043C, strain POL32, active compounds read low",1.02
same,normalized growth,"S. cerevisiae deletion strains, locus YJR075W, strain HOC1, active compounds read low",0.995
same,normalized growth,[35],1.01
same,normalized growth,[36],0.996
same,normalized growth,[37],1.13 [resistant] (active)
same,normalized growth,[38],1.13 [resistant] (active)
same,normalized growth,[39],0.989
same,normalized growth,[40],0.987
same,normalized growth,[41],0.995
same,normalized growth,[42],0.993
same,normalized growth,"S. cerevisiae deletion strains, locus YLR262C, strain YPT6, active compounds read low",1.04
same,normalized growth,[43],0.995
same,normalized growth,[44],0.997
same,normalized growth,[45],0.99
same,normalized growth,[46],0.991
same,normalized growth,[47],0.982
same,normalized growth,[48],0.995
same,normalized growth,[49],0.988
same,normalized growth,[50],0.993
same,normalized growth,[51],0.993
same,normalized growth,[52],0.981
same,normalized growth,[53],0.98
same,normalized growth,[54],0.993
same,normalized growth,[55],1.01
same,normalized growth,[56],0.989
same,normalized growth,[57],0.993
same,normalized growth,[58],0.99
same,normalized growth,[59],0.993
same,normalized growth,[60],0.983
same,normalized growth,[61],0.79
same,normalized growth,[62],0.997
same,normalized growth,[63],0.992
same,normalized growth,[64],0.992
same,normalized growth,[65],0.991
same,normalized growth,[66],0.989
same,normalized growth,[67],1.01
same,normalized growth,[68],0.99
same,normalized growth,[69],0.999
same,normalized growth,[70],0.991
same,normalized growth,[71],0.99
same,normalized growth,[72],0.992
same,normalized growth,[73],0.992
same,normalized growth,[74],1.01
